DT40 TDP1 CPT: growth inhibition of DT40 Tdp1-/-;hTDP1 cells with camptothecin (screen for TDP1 inhibitors); chicken DT40 Tdp1-/-;hTDP1 cells + 20 nM CPT, ATP luminescence, 48 h; Potency, µM (top dose mostly 46.2 µM), without a hit: at the highest dose activity change, negative = growth inhibition, most hits filed as inhibitors; 420,000 tested, 12% active; AID 686979; also: potency is read from the fitted curve at half-maximal effect; % is scaled to controls: 0 for no effect and ±100 for the full control effect; nearly all actives have a fitted effect of over 55% in size
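Chicken DT40 Tdp1-/- cells stably complemented with human TDP1 were seeded at 400 cells/well in medium containing 20 nM camptothecin, exposed to pin-transferred compounds, and grown at 37 °C for at least 48 hr. Viability was read as ATP luminescence.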
TDP1 cell noCPT: qHTS for Inhibitors of human tyrosyl-DNA phosphodiesterase 1 (TDP1): qHTS in cells in absence of CPT; DT40 Tdp1-/- hTDP1 cells, no CPT, ATP luminescence, 48 h; Potency, µM (titrated, usually from 46.2 µM), without a hit: top-dose activity change, negative = growth inhibition, most hits filed as inhibitors; 420,000 tested, 15% active; AID 686978, 2013; also: potency is read from the fitted curve at half-maximal effect; % is scaled to controls: 0 for no effect and ±100 for the full control effect; nearly all actives have a fitted effect of over 55% in size
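No-CPT arm: Tdp1-/-;hTDP1 DT40 cells (400/well) plus compounds, incubated ≥48 hr at 37 °C. Readout CellTiter-Glo luminescence.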
D3 ag: D3 dopamine receptor (human) agonism; 410,000 tested, 0.58% active; max activation, %; AID 652048; D3R DiscoveRx beta-arrestin cells, luminescence, 90 min; in the data active = max activation above about 30%; also: 0% is about no effect
Target sequence (P35462 whole entry, looked up): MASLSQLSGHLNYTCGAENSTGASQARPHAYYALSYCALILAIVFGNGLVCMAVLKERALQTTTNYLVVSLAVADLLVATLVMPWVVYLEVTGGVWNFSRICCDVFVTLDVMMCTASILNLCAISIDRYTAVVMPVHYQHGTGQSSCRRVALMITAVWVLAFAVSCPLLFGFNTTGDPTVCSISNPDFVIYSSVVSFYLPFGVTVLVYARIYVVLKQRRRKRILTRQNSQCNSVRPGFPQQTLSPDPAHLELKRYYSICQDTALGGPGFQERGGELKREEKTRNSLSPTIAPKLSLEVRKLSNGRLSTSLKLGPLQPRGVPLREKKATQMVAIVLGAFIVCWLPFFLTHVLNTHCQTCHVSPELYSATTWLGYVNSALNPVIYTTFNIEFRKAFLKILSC
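Agonist-mode cell screen: cells plated at 1500/well and incubated overnight at 37 °C, then exposed to library compounds for 90 min at 37 °C. Detection reagent was added for 30–60 min at room temperature, and luminescence was read.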
IL-1B inflam inh: inflammasome signaling inhibition, IL-1 beta readout; THP-1 LPS/ATP IL-1B secretion, AlphaLISA, 16 h; hits give low values; activity change, % at 57.5 µM; 360,000 tested, 4.7% active; AID 743279; in the data active = activity change below about -50%; inconclusive = mostly about -30% to -49%; also: % is scaled to controls: 0 for no effect and ±100 for the full control effect
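THP-1 cells pretreated 1 hr with compounds (up to 57.5 uM final), then stimulated with LPS (250 ng/mL final) plus ATP (1.25 mM final); secreted IL-1B measured by AlphaLISA after 16 hr, decreased signal indicating inhibition.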
ClpP mod: qHTS Assay for Activators of ClpP; ATP-dependent Clp protease proteolytic subunit (Bacillus subtilis (strain 168)), P80244; purified B. subtilis ClpP, FRET peptide cleavage, 20 min; Potency, µM (top dose mostly 57.5 µM), inactives show at the highest dose activity change, negative = active; 340,000 tested, 1.9% active; AID 651965, 2013; active = well fitted falling curve with a large enough effect; inconclusive = small, poorly fitted or top-dose-only effect; inactive = no such curve, though single readings can be large or run the other way; also: potency is read from the fitted curve at half-maximal effect; the source files actives as falling curves though it sought activators and does not explain the sign; nearly all actives have a fitted effect of over 65% in size
Target sequence (P80244 whole entry, looked up): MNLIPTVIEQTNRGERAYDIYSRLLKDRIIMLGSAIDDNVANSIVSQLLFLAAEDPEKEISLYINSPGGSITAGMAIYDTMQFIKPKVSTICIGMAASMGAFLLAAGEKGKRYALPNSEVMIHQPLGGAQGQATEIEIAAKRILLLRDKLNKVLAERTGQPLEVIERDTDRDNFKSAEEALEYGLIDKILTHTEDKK
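Buffer: 100 mM Tris/HCl pH8, 100 mM KCl, 0.05% low protease BSA, 2.5% glycerol, 0.01% Tween-20. ClpP 10 microg/mL final; 20 min RT; delta FRET normalized to ADEP and DMSO controls.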
DRD3 antagonist: antagonists of human D3 dopamine receptor. max response, negative = inhibition, %. 360,000 tested, 2.5% active. P35462. AID 652054. D3R cells, DiscoveRx beta-arrestin luminescence, antagonist mode; hits give low values; in the data active = max response below about -50%; inconclusive = no clear call, values can overlap the other calls; also: % is scaled to controls: 0 for no effect and ±100 for the full control effect
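Cells plated overnight at 1500 cells/well, then exposed to library compounds with dopamine controls for 90 minutes at 37 degrees C. DiscoveRx reagent added for 30–60 minutes at room temperature; luminescence read, quantitative HTS format.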
An asterisk follows results filed as active; ? = inconclusive; . = no result shown. Hits are enriched below; roughly 21% of the tested compounds scored in any of these assays. Unless noted, calls follow the shape of the dose curve; as a rule, active = well fitted inhibition curve with a large enough effect; inconclusive = small, poorly fitted or top-dose-only effect; inactive = flat fitted curve, though single readings scatter.

SMILES	DT40 TDP1 CPT	TDP1 cell noCPT	D3 ag	IL-1B inflam inh	ClpP mod	DRD3 antagonist
CCN1CCN(Cc2c(O)ccc3c(=O)c(Oc4ccccc4Cl)c(C(F)(F)F)oc23)CC1	?	21µM*	-20	.	1%	.
CCOc1ccc(NC(=O)C2CCCN(S(=O)(=O)c3cccc4nsnc34)C2)cc1 (stereo not drawn)	23µM*	16µM*	3	13	1%	-4
O=C(NCc1ccncc1)C12CC3CC(CC(Cl)(C3)C1)C2	-12%	-13%	-7	5	.	0
COC(=O)c1ccc(NC(=O)c2cc3sccc3n2C)cc1	29µM*	?	-1	6	-18%	11
O=C1C2C3CCCC3=C3CCCC3C2C(=O)N1c1cccc(Cl)c1 (stereo not drawn)	-10%	-25%	-4	25	-1%	-10
CCOC(=O)C1CCN(C(=O)COC(=O)Cc2ccc(Cl)cc2)CC1	1%	-4%	0	19	0%	35
O=C(c1cc(C2CC2)nn1-c1ccccc1)N1CCN(S(=O)(=O)c2cccc(F)c2)CC1	?	-61%	-13	?	-3%	6
Cc1ccc(C)c(N2CCN(S(=O)(=O)c3cc4c(cc3Cl)NC(=O)CO4)CC2)c1	0%	-7%	0	17	-1%	-15
O=C(NC1CCCC1)c1ccc2c(=O)n(Cc3ccccc3)c(SCc3ccccc3F)nc2c1	-25%	?	-9	.	-5%	.
CCCCn1nnnc1C(CCSC)N1CCN(C/C=C/c2ccccc2)CC1 (stereo not drawn)	?	?	-15	-26	1%	-122*
Cc1ccc(S(=O)(=O)Nc2cc3c(cc2NCc2ccccc2)n(C)c(=O)n3C)c(C)c1	8.2µM*	23µM*	-4	.	4%	.
CN(C(=O)c1ccc(-c2nn(C)c(=O)c3ccccc23)cc1)C1CCCCC1	13µM*	16µM*	-26	?	-2%	2
COc1ccc(Cl)cc1NC(=O)CSc1cn(CC(=O)N2CCCCCC2)c2ccccc12	13µM*	12µM*	-2	.	0%	.
CN1CCC(N(C)C(=O)c2sc3cc(F)ccc3c2Cl)CC1	-3%	-29%	-7	-20	.	-28
Cc1ncc([N+](=O)[O-])n1Cc1ccc(Br)cc1	0%	-17%	-4	19	0%	12
COCCCNC(=O)/C(C#N)=C/c1c(N2CCN(c3ccccc3)CC2)nc2ccccn2c1=O	?	15µM*	-9	0	-2%	?
COc1ccc(OCc2cc(C(=O)N(Cc3nccn3C)C(C)C)no2)c2ccccc12	21µM*	12µM*	-1	-2	-2%	-12
Cn1c(SCC(=O)NCC2CCCO2)ncc(C(=O)Nc2ccc(Cl)cc2)c1=O (stereo not drawn)	7.3µM*	9.2µM*	2	-15	.	6
CNCc1ccccc1Sc1ccc(O)c(O)c1	2.6µM*	4.1µM*	2	-125*	-2%	?
CNS(=O)(=O)c1cn(CC(=O)Nc2ccc(OC)c(Cl)c2)cc1S(=O)(=O)NC	0%	-9%	-9	.	-6%	.
Cn1c(SCC(=O)NC(C)(C)C)nnc1-c1ccc(C(C)(C)C)cc1	?	23µM*	11	21	-1%	6
CC(Nc1nc(Nc2ccc(F)cc2)nc(SCC(N)=O)n1)c1ccccc1 (stereo not drawn)	13%	-27%	-8	-60*	0%	-14
CC(=O)Nc1ccc(OCC(O)Cn2nc(C)c(C(C)=O)c2C)cc1 (stereo not drawn)	5%	-3%	-6	16	-2%	7
CNC(=O)c1[nH]cnc1C(=O)Nc1ccc(C)cc1	-21%	-10%	5	11	27%	0
Clc1ccc(-n2nnnc2SCc2c(-c3ccccc3)nc3sccn23)cc1	?	13µM*	-1	-21	-11%	-1
SMILES	DT40 TDP1 CPT	TDP1 cell noCPT	D3 ag	IL-1B inflam inh	ClpP mod	DRD3 antagonist
C=CCN(CC=C)CCOc1cccc(Oc2ccccc2)c1	?	?	-1	38	-2%	-50*
Cc1ccc(NC(=O)c2nn(C)c3c2CS(=O)(=O)c2ccccc2-3)c(Cl)c1	4%	-29%	5	.	-3%	.
CCCCNC(=O)c1cnc2sc(N3CCCCC3)nn2c1=O	-16%	-17%	0	.	4%	.
CCc1nc2scc(-c3ccc(C)cc3)c2c(=O)n1N	4%	-19%	1	0	.	-2
CCOc1ccccc1NC(=O)COC(=O)C1CCC(=O)N1 (stereo not drawn)	3%	-11%	2	23	.	12
COc1ccc(Nc2nc(NCc3ccco3)nc(N/N=C/c3ccccc3)n2)cc1	?	?	-6	-4	-3%	-51*
O=C1C=CC(=O)N1c1ccc(O)cc1	2.6µM*	2.3µM*	-5	-8	0%	-16
CCCCNCCCCOc1ccccc1	-18%	-17%	-23	8	0%	?
Cc1ccc(OCc2cc(C(=O)N3CCCCCCC3)no2)cc1C	-18%	5%	5	-15	2%	-5
COc1ccccc1NC(=O)c1cc2c(CO)cnc(C)c2oc1=Nc1cccc(C(N)=O)c1	5.2µM*	1.8µM*	6	9	2%	47
COc1ccc(Cn2c(=O)c3oc4ccccc4c3n(CC(=O)Nc3c(C)cccc3C)c2=O)cc1	7.3µM*	5.8µM*	11	.	-1%	.
COc1cc(/C=N\Nc2nc3ccccc3o2)cc(OC)c1OC	?	?	-5	?	-1%	-6
O=C(c1cccc(S(=O)(=O)N2CCOCC2)c1)N(CCc1ccccc1)Cc1ccccc1	?	?	3	-15	1%	13
CCOC(=O)C1CCCN(C(=O)c2[nH]c3ccccc3c2Sc2ccc(Cl)cc2)C1 (stereo not drawn)	?	?	-15	.	-2%	.
Cc1ccc(C(=O)NC2CC3CCCC(C2)N3Cc2ccccc2)cc1 (stereo not drawn)	-4%	-26%	-30	15	-1%	-80*
COCCCN1C(=O)C(CC(=O)NC2CCCCC2)CC(C(=O)N2CCOCC2)=C1C (stereo not drawn)	1%	-5%	2	14	2%	-13
COc1ccc([N+](=O)[O-])cc1NC(=O)C(C)OC(=O)c1ccccn1 (stereo not drawn)	6%	-1%	1	1	.	-9
CC(NC(=O)C1CCCN(C(=O)c2ccc(Cl)cc2)C1)c1cccc(C(F)(F)F)c1 (stereo not drawn)	-69%	?	-7	-16	-2%	-21
Nc1nn2cc(-c3ccccc3)nc2c2ccccc12	?	?	2	-100*	?	6
COc1ccc(CC2(CO)CCN(Cc3cccc4nccnc34)CC2)cc1	2%	-28%	-8	-14	.	-23
COc1ccc(-c2c(-c3cc(OC)cc(OC)c3)n(C)c3ccc(-c4cc(F)cc(OC)c4)cc23)cc1	?	16µM*	-2	9	26%	-1

Screens deposited in PubChem by National Center for Advancing Translational Sciences (NCATS).
